Screening data (PubChem BioAssay)
TbPYK inhibitor: T. brucei pyruvate kinase inhibition | Q57TT1 | TbPYK enzyme, Kinase-Glo Plus ATP luminescence, 45 min | Potency, µM (series often up to 76.8 µM), actives largely listed as inhibitors | 410,000 compounds, 0.12% hits; note: nearly all actives have a fitted effect of over 50% in size
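Screened from lowest to highest concentration, compounds were pinned into TbPYK/substrate mixtures, and ADP (130 uM final) was added. Plates sat at room temperature for 45 min prior to Kinase-Glo Plus detection by luminescence.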
LmPK inh: inhibitors of Leishmania mexicana pyruvate kinase; Q27686; purified LmPK, Kinase-Glo ATP luminescence, 1 h; Potency, µM (series often up to 57.5 µM), most hits filed as inhibitors; 290,000 compounds, 0.37% hits; AID 1721
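Purified LmPK (0.1 nM) converted ADP (0.1 mM) to ATP with PEP (0.5 mM) in imidazole buffer pH 7.2 with KCl and MgCl2, 1 h at room temperature. ATP was read by Kinase-Glo luminescence; data normalized to uninhibited and no-enzyme controls.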
Cycloheximide cs: counter-screen for Shiga toxin inhibitors: cycloheximide protein synthesis inhibition; cell reporter, cycloheximide protein synthesis inhibition counterscreen; max response, %; 300,000 compounds, 12% hits; in the data active = max response mostly above about 13%, no sharp cut-off; inactive = mostly below about 14%; note: read at 38.3 µM for the half of the compounds with a filed dose
RE007 growth inh: less growth of the S. pombe RE007 Vpr strain. S. pombe RE007 Vpr strain, BacTiter-Glo ATP luminescence, 24 h. Potency, µM (titrated, usually from 92.2 µM), usual class: inhibitors. 360,000 compounds, 0.21% hits. AID 651644; active = well fitted falling curve with a large enough effect; inconclusive = small, poorly fitted or top-dose-only effect; inactive = no such curve, though single readings can be large or run the other way; note: nearly all actives have a fitted effect of over 50% in size
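Fission yeast strain RE007, carrying one chromosomally integrated HIV-1 vpr copy, was seeded at OD 0.01 in PMG+AL medium with 23 nL pinned compound. After 24 h at 30 °C and 99% humidity, viability was read by BacTiter-Glo luminescence.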
Shiga inhibitor: blocks Shiga toxin action in Vero cells; inhibition, % at 38.7 µM; AID 2315; 290,000 compounds, 9.2% hits; Vero cells, Shiga toxin protein synthesis inhibition reporter; in the data active = inhibition mostly above about 28%, no sharp cut-off; inactive = mostly below about 43%
FBPA Giardia inh: Giardia lamblia aldolase inhibition | purified Giardia FBPA | Potency, µM (top dose mostly 59.6 µM), actives largely listed as inhibitors | 290,000 compounds, 0.71% hits | AID 2451; note: nearly all actives have a fitted effect of over 55% in size
Target sequence (A8B2U2 whole entry, looked up): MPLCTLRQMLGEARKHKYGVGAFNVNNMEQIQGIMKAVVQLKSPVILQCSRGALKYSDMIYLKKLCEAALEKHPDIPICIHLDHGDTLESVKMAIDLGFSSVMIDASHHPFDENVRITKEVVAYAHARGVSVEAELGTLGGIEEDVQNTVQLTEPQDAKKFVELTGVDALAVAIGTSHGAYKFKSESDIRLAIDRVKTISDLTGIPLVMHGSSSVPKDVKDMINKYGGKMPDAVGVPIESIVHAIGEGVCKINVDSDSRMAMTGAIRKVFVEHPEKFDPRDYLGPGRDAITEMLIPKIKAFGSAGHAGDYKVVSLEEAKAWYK
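40 nM FBPA preincubated 10 min at RT with compound (up to 57.5 uM final), then substrate plus GAPDH/TPI/NAD/arsenate coupling and diaphorase/resazurin added. Fluorescence read after 20 min at RT, 525/598 nm.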
Each line names hits and unclear results; the compound was inactive in the other large screens; ! = not active in a repeat. This is one part of a sample in which hits are shown more often than they occur. Unless noted, calls come from the whole dose curve; as a rule, active = well fitted curve in the direction sought with a large enough effect; inconclusive = small, poorly fitted or top-dose-only effect, or another doubt; inactive = no such curve, though single readings can be large; an effect the other way counts as inactive or inconclusive.

O=C(CCc1nnc(CCCCc2ccccc2)o1)NCc1cccc(F)c1	none
C/C(=N\NC(=O)COc1ccccc1F)c1cc2ccccc2o1	Cycloheximide cs 48, Shiga inhibitor 126
O=C(CSc1ncc(-c2ccc(F)cc2)[nH]1)N1CCCCC1	Cycloheximide cs 26, Shiga inhibitor 44, FBPA Giardia inh inconclusive
Cc1ccc(C2=CC(c3ccc(N(C)C)cc3)n3nnnc3N2)cc1 (centres undefined)	Cycloheximide cs 26
C/C(=N\NC(=O)c1ccccc1O)c1c(O)n(C2CCCCC2)c(=O)[nH]c1=O	Cycloheximide cs 23, Shiga inhibitor 41 (no result: FBPA Giardia inh)
CN(C)S(=O)(=O)N1CCC(N2CCN(Cc3ccc(F)cc3)C(=O)C2=O)CC1	none (no result: LmPK inh, Cycloheximide cs, RE007 growth inh, Shiga inhibitor, FBPA Giardia inh)
COc1ccc(/C=N/n2cc(-c3ccc(OC)cc3)nc2N)cc1	none
Cc1cc(Cl)ccc1OCCCC(=O)N1CCCCC1	Cycloheximide cs 35
COC(=O)Cc1ccc(NC(=O)c2ccc(C)c(C)c2)cc1	Cycloheximide cs 45.1, Shiga inhibitor 51.2 (no result: TbPYK inhibitor)
CCCCN(C(=O)Cc1ccc(S(=O)(=O)N2CCOCC2)s1)c1c(N)n(CC(C)C)c(=O)[nH]c1=O	none (no result: LmPK inh, Cycloheximide cs, Shiga inhibitor, FBPA Giardia inh)
CCOC(=O)N1CCC(NC(=O)c2ccc3c(c2)sc2nc(-c4ccc(OC)cc4)cn23)CC1	Cycloheximide cs 20, Shiga inhibitor 57 (no result: TbPYK inhibitor, RE007 growth inh)
O=C(CSc1ccc(-c2cccc([N+](=O)[O-])c2)nn1)N1CCCC1	none
CCC1Nc2ncnc(N3CCc4ccccc4C3)c2N(Cc2ccc(Br)cc2)C1=O (centres undefined)	none (no result: LmPK inh, Cycloheximide cs, Shiga inhibitor, FBPA Giardia inh)
CN(C)c1ccc(C=C2C(=O)NC(=S)NC2=O)cc1	TbPYK inhibitor 32µM (no result: LmPK inh, Cycloheximide cs, Shiga inhibitor, FBPA Giardia inh)
COc1ccc(N/C=C/C(=O)c2ccc(OC)c(OC)c2)cc1	Cycloheximide cs 24, RE007 growth inh inconclusive, Shiga inhibitor 56
CCCN(CCC)S(=O)(=O)c1ccc(NC(=O)Cc2cccs2)cc1	none
CC(=O)Nc1ccc(S(=O)(=O)NC2CCS(=O)(=O)C2)cc1Cl (centres undefined)	none
Cc1nncn1-c1ccc(C(=O)Nc2cc(F)ccc2F)cc1	none (no result: LmPK inh, Cycloheximide cs, RE007 growth inh, Shiga inhibitor, FBPA Giardia inh)
Cc1ccc(-c2onc(C)c2C)cc1S(=O)(=O)NCc1ccco1	none (no result: LmPK inh, Cycloheximide cs, RE007 growth inh, Shiga inhibitor, FBPA Giardia inh)
Cc1[nH]n(-c2ncc(-c3ccccc3)s2)c(=O)c1C(c1ccc(Cl)cc1)C(C#N)C#N (centres undefined)	Cycloheximide cs 11
CC(=O)c1cccc(NC(=O)NC2CCCCC2)c1	none
COc1ccc(-c2nc3ccccc3s2)cc1O	LmPK inh 16µM, RE007 growth inh inconclusive
O=S(=O)(c1ccc(F)cc1)N1CCN(c2nc(-c3ccc(F)cc3)nc3cc(Cl)ccc23)CC1	none (no result: TbPYK inhibitor, LmPK inh, RE007 growth inh, FBPA Giardia inh)
CC(C)[C@H](NC(N)=O)C(=O)Nc1ccc(OCc2ccccc2)cc1	none
CC(C)(C)CC(=O)Nc1nnc(-c2cccs2)s1	Cycloheximide cs 43, Shiga inhibitor 67
Cc1ccc(/C=C/C(=O)Nc2nc3ccccc3[nH]2)cc1	Cycloheximide cs 36.7, Shiga inhibitor 35.1
CCOc1ccc(NC(=O)CCc2c(C)nc3cc(-c4ccccc4OC)nn3c2C)cc1	none (no result: LmPK inh, Cycloheximide cs, RE007 growth inh, Shiga inhibitor, FBPA Giardia inh)
CCc1nn2c(=O)cc(COC(=O)c3ccccc3NC(=O)c3ccc(C(C)(C)C)cc3)nc2s1	none (no result: LmPK inh, Cycloheximide cs, RE007 growth inh, Shiga inhibitor, FBPA Giardia inh)
Cc1n[nH]c(C)c1CCNC(=O)C1CCC(=O)N(CCc2cccc(F)c2)C1 (centres undefined)	none (no result: FBPA Giardia inh)
COc1cccc(NC(=O)CCS(=O)(=O)c2cccs2)c1	Cycloheximide cs 47, Shiga inhibitor 78
Cc1cc(C)cc(Nc2ncc3c(n2)CC(c2ccco2)CC3=O)c1 (centres undefined)	none
CCN(CC)c1ccc(/C=C2\C(=O)c3ccc(C(=O)O)cc3C2=O)cc1	TbPYK inhibitor 25µM, Cycloheximide cs 130, Shiga inhibitor active
COc1ccc(-c2cc(C(=O)N3CCCC3)no2)cc1	Cycloheximide cs 25, Shiga inhibitor 74
O=C(O)/C=C/C(=O)Nc1ccccc1-c1ccccc1NC(=O)/C=C/C(=O)O	none
CSCC[C@H](NC(=O)[C@H](CC(C)C)NC(=O)[C@H](CO)NC(=O)[C@H](CCC(=O)O)NC(=O)[C@H](CC(C)C)NC(=O)[C@H](Cc1ccc(O)cc1)NC(=O)[C@H](CCCCN)NC(=O)[C@H](CCCCN)NC(=O)[C@H](C)NC(=O)[C@H](CO)NC(=O)[C@H](CC(C)C)NC(=O)[C@H](CCC(N)=O)NC(=O)CNC(=O)[C@H](CC(C)C)NC(=O)[C@H](CC(C)C)NC(=O)[C@H](CCCCN)NC(=O)[C@H](CO)NC(=O)[C@H](Cc1ccccc1)NC(=O)[C@H](CC(=O)O)NC(=O)[C@H](CO)NC(=O)[C@@H](NC(=O)[C@H](Cc1ccccc1)NC(=O)[C@@H](NC(=O)CNC(=O)[C@H](CC(=O)O)NC(=O)[C@H](C)NC(=O)[C@@H](N)Cc1cnc[nH]1)C(C)C)[C@@H](C)O)C(N)=O	none (no result: TbPYK inhibitor, LmPK inh, RE007 growth inh)
CCOC(=O)C1=C(CSc2nc(CC)c(C)cc2C#N)OC(N)=C(C#N)C1c1ccccc1 (centres undefined)	TbPYK inhibitor inconclusive
O=C(CCc1nnc(CCCCc2ccccc2)o1)NCCn1cccn1	none
COc1ccc(C2CN=NC2C(=O)c2ccccc2)cc1 (centres undefined)	Cycloheximide cs 21, Shiga inhibitor 26 (no result: RE007 growth inh)
CSc1nc2ccc(S(=O)(=O)N(C)C)cc2s1	none
O=C(NCCc1cn2ccsc2n1)c1cccs1	Cycloheximide cs 23, Shiga inhibitor 25
CCOc1cccc(CC(=O)N2CCc3c([nH]c4ccccc34)C2c2ccc(C)cc2)c1OCC (centres undefined)	none (no result: LmPK inh, Cycloheximide cs, RE007 growth inh, Shiga inhibitor, FBPA Giardia inh)
CCC(C)NC(=O)C1CCN(S(=O)(=O)c2ccc(-n3cnnn3)cc2)CC1 (centres undefined)	none
C=C1C[C@H](O[C@@H]2O[C@H](CO)[C@@H](O)[C@H](O)[C@H]2O)[C@@H]2[C@H](OC(=O)[C@H]2C)[C@H]2[C@H](C)[C@H](O)C[C@@H]12	none (no result: LmPK inh, Cycloheximide cs, Shiga inhibitor, FBPA Giardia inh)
Cc1ccc2c(c1)c1nnc(SCC(=O)N3CCCc4ccccc43)nc1n2CC(=O)O	LmPK inh 4.5µM, Cycloheximide cs 32, Shiga inhibitor 76
CCOC(=O)c1ccc(NC(=O)CSc2c3c(nc4cc(Cl)ccc24)CCCC3)cc1	none (no result: LmPK inh, Cycloheximide cs, RE007 growth inh, Shiga inhibitor, FBPA Giardia inh)
CCCCON1C(=O)c2cccc3cccc(c23)C1=O	Cycloheximide cs 14.7, Shiga inhibitor 40.5
COc1ccc2nc3sc(C(=O)Nc4cc(Cl)c(OC)cc4OC)cc3cc2c1	none (no result: LmPK inh, Cycloheximide cs, RE007 growth inh, Shiga inhibitor, FBPA Giardia inh)
CCc1cccc(NC(=O)c2ccc(Br)o2)c1	Cycloheximide cs 23, RE007 growth inh inconclusive, Shiga inhibitor 105
O=C(NC(=S)NC1C2CC3CC(C2)CC1C3)c1ccccc1 (centres undefined)	Cycloheximide cs 18.4, Shiga inhibitor 49.1 (no result: FBPA Giardia inh)
COc1cc(O)c(C(=O)/C=C/c2ccc(OC)c(O)c2)c(OC)c1	none (no result: TbPYK inhibitor, LmPK inh, Cycloheximide cs, RE007 growth inh, Shiga inhibitor)
COc1ccc(C2=NOC(C(=O)NCc3ccco3)C2)cc1 (centres undefined)	Cycloheximide cs 27
CCCCOc1ccc(C(=O)Nc2cccc(-c3nc4cccnc4s3)c2)cc1	none (no result: LmPK inh, Cycloheximide cs, RE007 growth inh, Shiga inhibitor, FBPA Giardia inh)
